Data reported in the supplement of paper PMC10849652.
Of roughly 7,900 targets only a part is listed; those with a hit were picked by preference. About 0.6% of all pairs of compound and target were hits.

Tests used:
Test in all cases: log2 fold change, soluble protein after heating vs DMSO (PISA); higher = thermal stabilisation; K562 cells, 10 uM, 30 min; active = over 0.2 and 3.5 SD of the protein, either way, in both replicates (recomputed)
nilotinib = compound: Cc1cn(-c2cc(NC(=O)c3ccc(C)c(Nc4nccc(-c5cccnc5)n4)c3)cc(C(F)(F)F)c2)cn1 [nilotinib]
Method in brief: (§1)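 Soluble protein was quantified by TMTpro 16plex LC-MS/MS after channel sums were equalised. It was obtained as the supernatant after 21,000xg for 90 min from pooled aliquots of K562 cells (2×10^6 cells/mL, 10 μM compound, 30 min) heated for 3 min across 48°C-58°C and extracted in PBS with 0.5% NP-40 at 4°C. Thermal stability values are relative to control samples and come from duplicates. They are given as log2 fold changes.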

[1] = compound: Cc1nc(Nc2n[nH]c3c2CN(C(=O)N[C@H](CN(C)C)c2ccccc2)C3(C)C)c2sccc2n1
Method in brief: as §1

[2] = compound: Cc1ncc(-c2ccnc(Nc3ccc(S(C)(=O)=O)cc3)n2)n1C(C)C
Method in brief: as §1

[3] = compound: Cn1cc(-c2ccc3c(c2)CCN3C(=O)Cc2cccc(C(F)(F)F)c2)c2c(N)ncnc21
Method in brief: as §1

tipifarnib = compound: Cn1cncc1[C@@](N)(c1ccc(Cl)cc1)c1ccc2c(c1)c(-c1cccc(Cl)c1)cc(=O)n2C [tipifarnib]
Method in brief: as §1

[4] = compound: NC(=O)c1cnc(N[C@@H]2CCCC[C@@H]2N)nc1Nc1cccc(-n2nccn2)c1
Method in brief: as §1

dasatinib = compound: Cc1nc(Nc2ncc(C(=O)Nc3c(C)cccc3Cl)s2)cc(N2CCN(CCO)CC2)n1 [dasatinib]
Method in brief: as §1

[5] = compound: Cn1cc(-c2ccc3nnc(C(F)(F)c4ccc5ncccc5c4)n3n2)cn1
Method in brief: as §1

[6] = compound: NCC(=O)Nc1ccc(-n2nc(C(F)(F)F)cc2-c2ccc3c(ccc4ccccc43)c2)cc1
Method in brief: as §1

[7] = compound: NC(=O)Nc1cc(-c2cccc(F)c2)sc1C(=O)N[C@H]1CCCNC1
Method in brief: as §1

entinostat = compound: Nc1ccccc1NC(=O)c1ccc(CNC(=O)OCc2cccnc2)cc1 [entinostat]
Method in brief: as §1

[8] = compound: O=C1NC(=O)C(c2cnc3ccccn23)=C1c1cn2c3c(cc(F)cc13)CN(C(=O)N1CCCCC1)CC2
Method in brief: as §1

mubritinib = compound: FC(F)(F)c1ccc(/C=C/c2nc(COc3ccc(CCCCn4ccnn4)cc3)co2)cc1 [mubritinib]
Method in brief: as §1

[9] = compound: NC1(c2ccc(-c3nc4ccn5c(=O)[nH]nc5c4cc3-c3ccccc3)cc2)CCC1
Method in brief: as §1

citarinostat = compound: O=C(CCCCCCNC(=O)c1cnc(N(c2ccccc2)c2ccccc2Cl)nc1)NO [citarinostat]
Method in brief: as §1

silmitasertib = compound: O=C(O)c1ccc2c(c1)nc(Nc1cccc(Cl)c1)c1ccncc12 [silmitasertib]
Method in brief: as §1

[10] = compound: c1cc(OCCN2CCCCC2)cc(-c2n[nH]c3ccc(-c4nnc[nH]4)cc23)c1
Method in brief: as §1

[11] = compound: Cc1cccc(CC(=O)N2CCc3c2ccc(-c2cn(C)c4ncnc(N)c24)c3F)n1
Method in brief: as §1

vorinostat = compound: O=C(CCCCCCC(=O)Nc1ccccc1)NO [vorinostat]
Method in brief: as §1

bafetinib = compound: Cc1ccc(NC(=O)c2ccc(CN3CC[C@H](N(C)C)C3)c(C(F)(F)F)c2)cc1Nc1nccc(-c2cncnc2)n1 [bafetinib]
Method in brief: as §1

Measured: log2 fold change

MAPRE3 isoform 2 (UniProt Q9UPY8)
inactive: nilotinib -0.539 | [1] -0.355 | [2] -0.118 | [3] -0.028 | tipifarnib 0.201 | [4] -0.033

IGFBP6 (UniProt P24592)
Sequence of UniProt P24592 (P24592 whole entry, looked up): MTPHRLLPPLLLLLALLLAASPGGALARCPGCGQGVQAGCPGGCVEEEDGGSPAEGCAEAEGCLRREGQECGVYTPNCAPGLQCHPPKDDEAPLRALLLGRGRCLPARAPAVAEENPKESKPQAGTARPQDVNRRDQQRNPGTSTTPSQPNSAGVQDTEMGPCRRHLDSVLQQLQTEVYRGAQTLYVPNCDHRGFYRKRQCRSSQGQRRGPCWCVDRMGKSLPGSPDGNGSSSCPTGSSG
inactive: dasatinib -0.038 | [3] 0.152 | [5] 0.006 | [4] -0.079 | [6] -0.13

MAGED1 isoform 2 (UniProt Q9Y5V3)
Sequence of UniProt Q9Y5V3 (Q9Y5V3 whole entry, looked up): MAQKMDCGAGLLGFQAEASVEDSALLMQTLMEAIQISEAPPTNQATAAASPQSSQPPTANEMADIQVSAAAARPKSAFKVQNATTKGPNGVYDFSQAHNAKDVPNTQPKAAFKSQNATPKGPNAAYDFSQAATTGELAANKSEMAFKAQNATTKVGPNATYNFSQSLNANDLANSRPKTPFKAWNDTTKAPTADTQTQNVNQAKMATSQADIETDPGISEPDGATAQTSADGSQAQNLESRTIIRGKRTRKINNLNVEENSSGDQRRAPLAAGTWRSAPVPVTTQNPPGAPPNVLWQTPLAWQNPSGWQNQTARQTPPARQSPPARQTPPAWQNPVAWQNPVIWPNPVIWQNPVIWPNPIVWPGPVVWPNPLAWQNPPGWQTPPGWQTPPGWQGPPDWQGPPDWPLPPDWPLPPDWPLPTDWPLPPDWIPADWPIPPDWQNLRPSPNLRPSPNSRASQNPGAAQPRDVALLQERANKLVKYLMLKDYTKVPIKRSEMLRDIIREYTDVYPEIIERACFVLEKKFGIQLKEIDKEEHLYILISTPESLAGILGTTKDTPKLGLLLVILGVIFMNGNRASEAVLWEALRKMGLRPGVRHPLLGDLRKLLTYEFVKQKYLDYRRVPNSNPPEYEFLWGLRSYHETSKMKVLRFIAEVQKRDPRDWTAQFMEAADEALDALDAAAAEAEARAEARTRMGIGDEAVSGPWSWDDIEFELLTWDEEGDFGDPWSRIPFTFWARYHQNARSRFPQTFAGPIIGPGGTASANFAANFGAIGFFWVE
inactive: nilotinib -0.035 | [1] -0.008 | dasatinib 0.057 | [2] -0.082 | [3] 0.111 | tipifarnib -0.104 | [7] 0.098 | [4] -0.029 | [6] -0.258 | entinostat 0 | [8] 0.262

MAP4K4 isoform 6 (UniProt O95819)
Sequence of UniProt O95819 (O95819 whole entry, looked up): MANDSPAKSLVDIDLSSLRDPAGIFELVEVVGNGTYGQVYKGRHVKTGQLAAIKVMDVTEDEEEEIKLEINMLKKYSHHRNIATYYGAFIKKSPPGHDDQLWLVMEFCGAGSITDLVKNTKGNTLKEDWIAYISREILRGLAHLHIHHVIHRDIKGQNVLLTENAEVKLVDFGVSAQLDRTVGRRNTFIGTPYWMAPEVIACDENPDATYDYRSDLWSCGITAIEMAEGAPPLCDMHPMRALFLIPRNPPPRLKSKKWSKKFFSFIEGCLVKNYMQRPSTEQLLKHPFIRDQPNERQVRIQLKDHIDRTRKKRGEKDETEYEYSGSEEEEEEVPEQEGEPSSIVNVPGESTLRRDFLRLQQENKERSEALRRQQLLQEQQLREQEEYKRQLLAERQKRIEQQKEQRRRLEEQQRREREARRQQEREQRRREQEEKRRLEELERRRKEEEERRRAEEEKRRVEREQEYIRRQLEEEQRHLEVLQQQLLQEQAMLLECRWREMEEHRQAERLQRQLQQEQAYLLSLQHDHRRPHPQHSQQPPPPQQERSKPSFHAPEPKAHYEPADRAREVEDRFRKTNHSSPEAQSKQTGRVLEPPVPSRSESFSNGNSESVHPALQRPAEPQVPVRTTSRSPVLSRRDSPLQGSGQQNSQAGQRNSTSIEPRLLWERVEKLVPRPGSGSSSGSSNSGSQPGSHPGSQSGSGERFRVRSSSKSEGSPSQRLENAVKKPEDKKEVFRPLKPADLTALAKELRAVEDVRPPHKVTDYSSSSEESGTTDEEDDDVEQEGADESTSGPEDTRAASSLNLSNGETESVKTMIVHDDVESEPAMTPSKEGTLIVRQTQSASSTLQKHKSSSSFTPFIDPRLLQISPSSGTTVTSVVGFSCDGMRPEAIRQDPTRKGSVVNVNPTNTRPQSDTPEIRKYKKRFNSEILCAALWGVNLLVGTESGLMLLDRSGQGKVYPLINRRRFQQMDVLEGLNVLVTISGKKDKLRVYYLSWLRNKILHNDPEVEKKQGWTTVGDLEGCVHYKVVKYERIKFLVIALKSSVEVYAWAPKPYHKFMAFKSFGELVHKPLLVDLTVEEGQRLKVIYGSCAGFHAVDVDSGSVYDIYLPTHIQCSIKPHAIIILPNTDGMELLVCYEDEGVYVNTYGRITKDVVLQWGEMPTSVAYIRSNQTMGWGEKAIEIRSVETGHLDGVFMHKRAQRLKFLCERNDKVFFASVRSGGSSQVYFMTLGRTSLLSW
inactive: nilotinib 0.047 | [1] -0.034 | dasatinib -0.001 | [2] 0.008 | [3] 0.1 | mubritinib 0.02 | [7] 0.332 | [9] 0.009 | [6] 0.228 | entinostat 0.237 | citarinostat 0.114 | silmitasertib -0.202 | [10] 0.143

MAPK7 (UniProt Q13164)
inactive: [11] 0.034 | [4] -0.25 | vorinostat -0.069 | [8] 0

MAP4 isoform 5 (UniProt P27816)
inactive: bafetinib -0.028 | nilotinib -0.181 | [1] 0.028 | [2] 0 | [5] -0.037 | tipifarnib 0.066 | mubritinib 0.027 | [7] 0.135 | [4] 0.087 | [9] 0.109 | entinostat 0.075 | citarinostat -0.121 | silmitasertib 0.012 | [10] 0.074
active: [8] 0.423

MED17 (UniProt Q9NVC6)
Sequence of UniProt Q9NVC6 (Q9NVC6 whole entry, looked up): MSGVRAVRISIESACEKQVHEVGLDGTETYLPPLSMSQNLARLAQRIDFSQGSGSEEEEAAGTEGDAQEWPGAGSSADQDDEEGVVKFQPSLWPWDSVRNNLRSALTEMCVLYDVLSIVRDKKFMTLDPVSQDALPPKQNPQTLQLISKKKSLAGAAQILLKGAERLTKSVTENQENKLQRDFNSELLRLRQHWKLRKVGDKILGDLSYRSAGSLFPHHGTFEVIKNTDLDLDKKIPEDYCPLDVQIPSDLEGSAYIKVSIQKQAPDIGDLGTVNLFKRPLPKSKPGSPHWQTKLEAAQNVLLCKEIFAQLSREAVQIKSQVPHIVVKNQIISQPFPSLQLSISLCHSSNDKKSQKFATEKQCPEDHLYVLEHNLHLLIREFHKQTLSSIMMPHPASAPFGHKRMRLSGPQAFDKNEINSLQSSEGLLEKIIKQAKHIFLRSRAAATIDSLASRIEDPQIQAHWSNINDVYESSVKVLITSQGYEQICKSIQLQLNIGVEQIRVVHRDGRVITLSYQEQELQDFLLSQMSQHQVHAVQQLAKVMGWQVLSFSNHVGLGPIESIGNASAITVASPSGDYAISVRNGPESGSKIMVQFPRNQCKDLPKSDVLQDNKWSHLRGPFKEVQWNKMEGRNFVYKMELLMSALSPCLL
inactive: [11] -0.033 | nilotinib 0.069 | [1] 0.079 | dasatinib -0.152 | [2] -0.108 | [3] -0.033 | [5] -0.069 | tipifarnib 0.077 | mubritinib 0.015 | [7] 0.068 | [9] 0.049 | [6] -0.034 | entinostat -0.128 | vorinostat 0.045 | citarinostat 0.014 | silmitasertib 0.074 | [8] 0.112 | [10] 0.126
active: [4] -0.33

MARCHF3 (UniProt Q86UD3)
Sequence of UniProt Q86UD3 (Q86UD3 whole entry, looked up): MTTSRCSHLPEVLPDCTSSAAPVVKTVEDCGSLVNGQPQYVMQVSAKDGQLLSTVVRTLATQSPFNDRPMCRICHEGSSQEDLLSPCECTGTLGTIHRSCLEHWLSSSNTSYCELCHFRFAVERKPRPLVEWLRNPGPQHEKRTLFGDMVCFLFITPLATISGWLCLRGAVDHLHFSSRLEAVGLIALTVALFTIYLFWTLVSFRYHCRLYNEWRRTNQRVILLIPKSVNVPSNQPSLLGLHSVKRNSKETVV
inactive: bafetinib 0.109 | nilotinib 0.156 | [1] 0.15 | [2] 0.036 | tipifarnib 0.001 | [7] 0.169 | entinostat -0.038 | citarinostat -0.133 | [8] -0.014 | [10] -0.26

MAP3K20 isoform 2 (UniProt Q9NYL2)
Sequence of UniProt Q9NYL2 (Q9NYL2 whole entry, looked up): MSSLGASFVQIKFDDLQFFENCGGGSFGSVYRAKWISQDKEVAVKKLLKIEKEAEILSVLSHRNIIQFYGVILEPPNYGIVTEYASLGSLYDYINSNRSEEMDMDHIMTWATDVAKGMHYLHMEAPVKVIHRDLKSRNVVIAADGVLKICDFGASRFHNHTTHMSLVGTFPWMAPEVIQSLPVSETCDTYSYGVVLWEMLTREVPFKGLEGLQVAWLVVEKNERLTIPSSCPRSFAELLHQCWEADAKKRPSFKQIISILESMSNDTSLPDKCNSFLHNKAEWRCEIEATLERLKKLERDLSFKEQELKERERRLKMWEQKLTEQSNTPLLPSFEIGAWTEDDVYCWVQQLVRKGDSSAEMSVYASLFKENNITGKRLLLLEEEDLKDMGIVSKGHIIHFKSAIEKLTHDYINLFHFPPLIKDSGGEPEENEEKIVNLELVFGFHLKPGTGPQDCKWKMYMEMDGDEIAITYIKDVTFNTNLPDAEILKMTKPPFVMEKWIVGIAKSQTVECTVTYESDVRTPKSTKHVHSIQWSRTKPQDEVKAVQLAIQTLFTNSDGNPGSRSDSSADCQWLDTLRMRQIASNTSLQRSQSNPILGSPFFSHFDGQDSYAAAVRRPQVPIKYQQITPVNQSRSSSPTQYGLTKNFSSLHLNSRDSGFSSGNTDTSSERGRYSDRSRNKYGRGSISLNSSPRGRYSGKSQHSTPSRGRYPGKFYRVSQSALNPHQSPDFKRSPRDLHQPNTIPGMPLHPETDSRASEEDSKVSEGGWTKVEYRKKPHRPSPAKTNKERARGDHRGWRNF
inactive: nilotinib 0.098 | [1] 0.014 | [2] -0.07 | tipifarnib 0.138 | mubritinib -0.134 | [7] 0.09 | [4] -0.041 | [9] 0.099 | entinostat 0.056 | silmitasertib 0.009 | [8] -0.008

KIF13A isoform 4 (UniProt Q9H1H9)
inactive: [3] 0.069 | [7] -0.034 | [4] -0.165 | entinostat 0.303

LRRCC1 (UniProt Q9C099)
Sequence of UniProt Q9C099 (Q9C099 whole entry, looked up): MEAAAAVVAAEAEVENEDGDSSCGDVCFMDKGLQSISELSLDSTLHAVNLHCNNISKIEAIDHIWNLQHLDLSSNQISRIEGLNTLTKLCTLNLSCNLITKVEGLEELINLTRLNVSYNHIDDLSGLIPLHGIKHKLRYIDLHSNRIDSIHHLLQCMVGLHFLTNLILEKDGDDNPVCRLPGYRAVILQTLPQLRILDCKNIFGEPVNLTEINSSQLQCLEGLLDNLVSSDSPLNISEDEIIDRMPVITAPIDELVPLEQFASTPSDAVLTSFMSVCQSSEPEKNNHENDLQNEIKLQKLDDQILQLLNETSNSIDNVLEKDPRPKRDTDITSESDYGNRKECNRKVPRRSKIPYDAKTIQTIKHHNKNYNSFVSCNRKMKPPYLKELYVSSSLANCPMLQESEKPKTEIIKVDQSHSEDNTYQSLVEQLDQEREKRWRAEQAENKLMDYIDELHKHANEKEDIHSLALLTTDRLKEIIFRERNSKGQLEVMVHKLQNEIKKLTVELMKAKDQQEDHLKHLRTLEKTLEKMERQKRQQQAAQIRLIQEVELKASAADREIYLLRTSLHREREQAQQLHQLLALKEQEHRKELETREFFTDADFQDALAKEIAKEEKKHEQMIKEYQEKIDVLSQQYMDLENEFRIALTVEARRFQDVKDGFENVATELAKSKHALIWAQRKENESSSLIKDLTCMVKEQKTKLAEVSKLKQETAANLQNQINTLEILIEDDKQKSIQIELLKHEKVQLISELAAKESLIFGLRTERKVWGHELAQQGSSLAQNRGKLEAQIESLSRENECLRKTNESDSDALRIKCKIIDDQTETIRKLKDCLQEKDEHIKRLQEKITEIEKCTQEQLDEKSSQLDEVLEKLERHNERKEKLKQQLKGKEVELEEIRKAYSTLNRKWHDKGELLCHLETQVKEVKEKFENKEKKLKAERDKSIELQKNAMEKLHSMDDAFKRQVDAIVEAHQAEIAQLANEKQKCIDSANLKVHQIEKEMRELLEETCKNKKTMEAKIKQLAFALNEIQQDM
inactive: dasatinib 0.017 | [5] 0.063 | [4] -0.041

ILF3 (UniProt Q12906)
inactive: bafetinib 0.084 | nilotinib -0.065 | [1] 0.167 | [2] 0.364 | mubritinib -0.074 | [7] 0.013 | [9] 0.331 | entinostat 0.058 | citarinostat -0.134 | silmitasertib 0.181 | [8] 0.174 | [10] -0.218

LSR (UniProt M0QZL9)
inactive: [7] -0.508 | [6] -0.095 | entinostat -0.406 | [8] -0.074

IKZF1 (UniProt R9R4D9)
inactive: [11] -0.164 | dasatinib -0.17 | [3] -0.044 | tipifarnib -0.119 | vorinostat -0.181

LDLRAP1 (UniProt Q5SW96)
inactive: bafetinib -0.011 | [5] 0.14
